Drawing on PubChem BioAssay (EPA / NIEHS), this text covers outcome and AC50 for 27 molecules.

Calls of active or inactive are those of the source. How the source made its calls: active means hit-call score of the fitted dose curve at least 0.9, where 1 is the maximum; inactive means score below 0.9.

Test system in the first experiment: not listed separately
The experiment in a line: ATG_PBREM_CIS: Attagene CIS-FACTORIAL HepG2 Assay for human Phenobarbital-responsive Enhancer Module (PBREM) (AID 2282955). Conditions: HepG2 PBREM cis-reporter, Attagene multiplexed transcription; actives raise or lower the signal. In a few lines: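 HepG2 cells transiently transfected with multiple cis-regulated reporter units measure endogenous transcription factor activity; 24 h compound exposure. Reporter mRNA quantified by RT-PCR, fluorescent labelling, HpaI digestion and capillary electrophoresis; bidirectional fit versus DMSO.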
`N#Cc1cc(Br)c(O)c(Br)c1`: the outcome was inactive.

`O=C(O)COc1nc(Cl)c(Cl)cc1Cl`: the outcome was inactive.

For the molecule `COc1cnc(OC)n2nc(NS(=O)(=O)c3c(OCC(F)F)cccc3C(F)(F)F)nc12`, the outcome was inactive.

For the molecule `CCOC(=O)C(Cl)Cc1cc(-n2nc(C)n(C(F)F)c2=O)c(F)cc1Cl` (stereo unspecified), the outcome was inactive.

`CNC(=O)ON=CC(C)(C)SC`: the result was inactive.

For the molecule `CCNc1nc(Cl)nc(NCC)n1`, the result was inactive.

As to `N#CC(CCc1ccc(Cl)cc1)(Cn1cncn1)c1ccccc1` (stereo unspecified), the outcome was inactive.

By AC50 is commonly meant the concentration giving half of the maximal activity seen. On to `CCOP(=S)(OCC)SCn1c(=O)oc2cc(Cl)ccc21`, for which the AC50 is 7.17 µM (active).

With `CS/C(C)=N/OC(=O)N(C)SN(C)C(=O)O/N=C(\C)SC`, the result was inactive.

Take `Fc1ccc(Oc2ccnc3cc(Cl)cc(Cl)c23)cc1`: the outcome was inactive.

As for `CCON=C(CC)C1=C(O)CC(c2c(C)cc(C)cc2C)CC1=O` (stereo unspecified), the outcome was inactive.

Turning to `Cc1ccc(-c2c(Cl)nc(C#N)n2S(=O)(=O)N(C)C)cc1`, the AC50 was 11.9 µM (active).

As for `CCOc1cc(Oc2ccc(C(F)(F)F)cc2Cl)ccc1[N+](=O)[O-]`, the outcome was inactive.

For the molecule `COC(=O)C(C)Oc1ccc(Oc2ccc(Cl)cc2Cl)cc1` (stereo unspecified), the result was inactive.

Take `Cc1cc(Cl)ccc1OCC(=O)O`: the outcome was inactive.

For the molecule `CN(C)C(=S)SSC(=S)N(C)C`, the result was inactive.

Regarding `C#CCOS(=O)OC1CCCCC1Oc1ccc(C(C)(C)C)cc1` (stereo unspecified), the AC50 was 1.39 µM (active).

With `CC(C)Oc1cc(-n2nc(C(C)(C)C)oc2=O)c(Cl)cc1Cl`, the AC50 is 0.427 µM (active).

In the case of `COP(N)(=O)SC` (stereo unspecified), the result was inactive.

For another experiment, the target named is Paired box protein Pax-6 (Homo sapiens) (UniProt P26367). The experiment in a line: ATG_Pax6_CIS: Attagene CIS-FACTORIAL HepG2 Assay for human Paired Box 6 (PAX6) (AID 2282956). The conditions noted are these: HepG2 CIS-FACTORIAL PAX6 reporter transcription, RNA readout; actives raise or lower the signal. The method in brief: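 HepG2 cells transiently transfected with cis-promoter-driven multiplexed reporter units sensing endogenous transcription factor activity; 24 h chemical exposure. Reporter mRNA quantified by RT-PCR, 6-FAM labelling, HpaI digestion and capillary electrophoresis; bidirectional fit versus DMSO baseline.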
Sequence of Paired box protein Pax-6 (Homo sapiens) (P26367 whole entry, looked up): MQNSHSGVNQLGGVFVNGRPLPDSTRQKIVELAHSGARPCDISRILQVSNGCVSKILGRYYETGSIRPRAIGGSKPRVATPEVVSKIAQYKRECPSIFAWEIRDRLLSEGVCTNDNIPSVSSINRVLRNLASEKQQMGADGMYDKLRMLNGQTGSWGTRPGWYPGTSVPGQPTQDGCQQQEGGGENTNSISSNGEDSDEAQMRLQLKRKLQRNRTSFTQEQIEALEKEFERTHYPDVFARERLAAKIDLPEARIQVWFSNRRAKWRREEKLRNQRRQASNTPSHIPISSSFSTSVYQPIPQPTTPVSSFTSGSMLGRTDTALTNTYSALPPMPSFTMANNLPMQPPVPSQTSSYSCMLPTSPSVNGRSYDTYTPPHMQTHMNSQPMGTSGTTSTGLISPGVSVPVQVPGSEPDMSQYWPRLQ
Take `N#Cc1cc(Br)c(O)c(Br)c1`: the result was inactive.

Take `Cc1c(F)c(F)c(COC(=O)C2C(/C=C(\Cl)C(F)(F)F)C2(C)C)c(F)c1F` (stereo unspecified): the result was inactive.

As to `O=C(O)COc1nc(Cl)c(Cl)cc1Cl`, the molecule was classed as inactive.

Consider `COc1cnc(OC)n2nc(NS(=O)(=O)c3c(OCC(F)F)cccc3C(F)(F)F)nc12`, for which the call was inactive.

Turning to `O=C(O)c1nc(Cl)ccc1Cl`, the call was inactive.

On to `CCOC(=O)C(Cl)Cc1cc(-n2nc(C)n(C(F)F)c2=O)c(F)cc1Cl` (stereo unspecified), for which the molecule was called inactive.

In the case of `CNC(=O)ON=CC(C)(C)SC`, the call was inactive.

Consider `CCNc1nc(Cl)nc(NCC)n1`, for which the result was inactive.

On to `N#CC(CCc1ccc(Cl)cc1)(Cn1cncn1)c1ccccc1` (stereo unspecified), for which the outcome was inactive.

In the case of `CCOP(=S)(OCC)SCn1c(=O)oc2cc(Cl)ccc21`, the result was inactive.

As for `CS/C(C)=N/OC(=O)N(C)SN(C)C(=O)O/N=C(\C)SC`, the molecule was called inactive.

Regarding `Fc1ccc(Oc2ccnc3cc(Cl)cc(Cl)c23)cc1`, the result was inactive.

Regarding `CCON=C(CC)C1=C(O)CC(c2c(C)cc(C)cc2C)CC1=O` (stereo unspecified), the molecule was called inactive.

Consider `Cc1ccc(-c2c(Cl)nc(C#N)n2S(=O)(=O)N(C)C)cc1`, for which the molecule was classed as inactive.

In the case of `CC(Oc1ccc(Cl)cc1Cl)C(=O)O` (stereo unspecified), the result was inactive.

For the molecule `CCOc1cc(Oc2ccc(C(F)(F)F)cc2Cl)ccc1[N+](=O)[O-]`, the outcome was inactive.

Consider `CCNc1nc(Cl)nc(NC(C)C)n1`, for which the outcome was inactive.

In the case of `COC(=O)C(C)Oc1ccc(Oc2ccc(Cl)cc2Cl)cc1` (stereo unspecified), the molecule was called inactive.

On to `Cc1cc(Cl)ccc1OCC(=O)O`, for which the molecule was called inactive.

In the case of `CN(C)C(=S)SSC(=S)N(C)C`, the call was inactive.

For the molecule `C#CCOS(=O)OC1CCCCC1Oc1ccc(C(C)(C)C)cc1` (stereo unspecified), the outcome was inactive.

Turning to `CC(C)Oc1cc(-n2nc(C(C)(C)C)oc2=O)c(Cl)cc1Cl`, the call was inactive.

With `CC1=C(C(=O)Nc2ccccc2)SCCO1`, the molecule was called inactive.

For the molecule `COP(N)(=O)SC` (stereo unspecified), the result was inactive.

As to `O=C(Nc1ccccc1)Nc1ccnc(Cl)c1`, the call was inactive.

Regarding `CC1COC(Cn2cncn2)(c2ccc(Oc3ccc(Cl)cc3)cc2Cl)O1` (stereo unspecified), the molecule was classed as inactive.

For `C=CC1(C)OC(=O)N(c2cc(Cl)cc(Cl)c2)C1=O` (stereo unspecified), the outcome was inactive.
